Test results: PMC5540273 (PLoS ONE, 2017)
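Also: KINOMEscan kinase panel screen.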

These compounds were tested on T1, RSK4(Kin.Dom.1-N-terminal). Conditions: concentration: 1 μM, replicates: in singlicate; n = 1.
T1 construct: gene RPS6KA6
For `O=C(O)C(F)(F)F.O=C(O)C(F)(F)F.O=c1[nH]ccc2nc(N[C@@H]3CCCNC3)nc(Nc3ccc(S(=O)(=O)N4CCOCC4)cc3)c12` [GSK2177277], the “%Inh” value was 99.4%.
With `COc1cccc(NC(=O)NC2CCN(c3ccnc(Nc4cc(OC)c(OC)c(OC)c4)n3)C2)c1` (centres unmarked) [GSK1379763] the “%Inh” value was 0%.
For `CCS(=O)(=O)c1ccc(OC)c(Nc2nccc(-c3c(-c4cccc(NC(=O)c5c(F)cccc5F)c4)nn4ncccc34)n2)c1` [GSK326180], the “%Inh” value was 0%.
With `COC(=O)Nc1nc2cc(Oc3ccc(NC(=O)Nc4cc(C(F)(F)F)ccc4F)cn3)ccc2[nH]1.Cl.Cl` [GW681170] the “%Inh” value was 0%.
For `COc1cc(Nc2nccc(N3CCC(NC(=O)Nc4cccc(C(C)=O)c4)C3)n2)cc(OC)c1OC` (centres unmarked) [GSK1379753], the “%Inh” value was 15%.
In the case of `COc1cc(Nc2nccc(-c3c(-c4cccc(NC(=O)c5c(F)cccc5F)c4)nn4ccccc34)n2)cc(OC)c1OC` [GSK323521], the “%Inh” value is reported as 0%.
`Cl.Cl.NCC(NC(=O)c1cc(-c2ccccc2)c(-c2ccnc3[nH]ccc23)s1)c1ccccc1` (centres unmarked) [GSK1321561] was tested, and the “%Inh” value was 0%.
With `Cl.c1ccc(-c2ccc3c(Nc4ccc5[nH]ncc5c4)ccnc3c2)nc1` [GW440137] the “%Inh” value was 0%.
With `CCn1c(-c2nonc2N)nc2c(C#CC(C)(C)O)ncc(OCCCCN)c21.O=C(O)C(F)(F)F.O=C(O)C(F)(F)F` [GSK507274] the “%Inh” value was 2%.
For `CN1CCN(CCCNc2nccc(-c3c(-c4ccc(F)cc4)nn4cc(C(F)(F)F)ccc34)n2)CC1` [GW621581], the “%Inh” value was 0%.
`Cl.Cl.NCC(NCc1ccc(-c2ccnc3[nH]ccc23)s1)c1ccccc1` (centres unmarked) [GSK1321565] was tested, and the “%Inh” value was 55%.
For `COc1cc(Nc2ncc3c(C)nc(-c4cc5ccccc5[nH]4)n3n2)cc(OC)c1OC` [GW869516], the “%Inh” value was 7%.
With `Nc1ncnc2c1nc(-c1ccccc1)n2-c1ccccc1` [SKF-97293] the “%Inh” value was 36%.
For `O=C(Nc1cccc(-c2nn3ccccc3c2-c2ccnc(Nc3cccc(C(F)(F)F)c3)n2)c1)c1c(F)cccc1F` [GSK292658], the “%Inh” value was 0%.
In the case of `CCCCc1nn2ncccc2c1-c1ccnc(Nc2ccc(N3CCN(C)CC3)cc2)n1` [GW684941], the “%Inh” value is reported as 0%.
With `Fc1ccc(-c2ncn(C3CCNCC3)c2-c2ccnc(Oc3ccc(-c4ccccc4)cc3)n2)cc1` [SB-245391] the “%Inh” value was 18%.
For `FC(F)(F)c1ccc(/C=C/c2cncnc2Nc2ccc3[nH]c(Cc4ccccc4)nc3c2)cc1` [GW709199], the “%Inh” value was 0%.
With `CC(=O)N1CCN(c2ccc(Nc3nccc(-c4sc(C(C)C)nc4-c4cccc(NS(=O)(=O)c5cccc(Cl)c5)c4)n3)cn2)CC1` [GSK1660437] the “%Inh” value was 0%.
For `CC(=O)Nc1nc2cnc(Nc3cc(NC(=O)c4cccc(C5(C#N)CC5)c4Cl)ccc3C)nc2s1`, the “%Inh” value was 0%.
`NCCCC(NC(=O)c1cc(Br)c(-c2ccnc3[nH]ccc23)s1)c1ccccc1.O=C(O)C(F)(F)F.O=C(O)C(F)(F)F` (centres unmarked) [GSK1287544] was tested, and the “%Inh” value was 8%.
`CN(C)Cc1ccc(-c2ccc3c(Nc4ccc(Oc5ccccn5)cc4)ccnc3c2)o1` [GW567148] was tested, and the “%Inh” value was 17%.
With `Cn1cc(-c2ccc3c(c2)CCN3C(=O)Cc2cccc(Cl)c2)c2c(N)ncnc21` [GSK2606590] the “%Inh” value was 0%.
With `O=c1[nH]cc(-c2ccc(N3CCOCC3)cc2)c2sc(-c3cn[nH]c3)cc12` [GSK2276055] the “%Inh” value was 0%.
In the case of `CN1CCN(Cc2cccc(-c3ccc4c(Nc5ccc(Oc6ccccc6)cc5)ccnc4c3)c2)CC1` [GW578342], the “%Inh” value is reported as 0%.
In the case of `COc1cccc(-c2ccc3c(NC(=O)C4CC4)n[nH]c3n2)c1` [SB-710903], the “%Inh” value is reported as 5%.

What follows are compounds tested on T2, RSK4(Kin.Dom.2-C-terminal). Conditions: concentration: 1 μM, replicates: in singlicate; n = 1.
T2 construct: gene RPS6KA6
`Cc1cccc(Nc2nc(N[C@H]3CCNC3)ncc2C(N)=O)c1.Cl` [GSK2197149] was tested, and the “%Inh” value was 23%.
For `O=C(Nc1ccccc1F)NC1CCN(c2ccnc(Nc3ccc(F)cc3)n2)CC1` [GSK1379800], the “%Inh” value was 6%.
For `CN(C)S(=O)(=O)c1cc(-c2ccc3nccc(-c4cccc(S(N)(=O)=O)c4)c3c2)cnc1N` [GSK1669921], the “%Inh” value was 44%.
`COc1ccc(CNC(=O)NC2CCN(c3ccnc(Nc4ccc(F)cc4)n3)CC2)cc1` [GSK1379788] was tested, and the “%Inh” value was 12%.
For `Cl.Cl.NCC(C(=O)Nc1cc(Br)c(-c2ccnc3[nH]ccc23)s1)c1ccccc1` (centres unmarked) [GSK1269851], the “%Inh” value was 2%.
For `COC(=O)Nc1nc2ccc(Oc3ccc(NC(=O)Nc4cc(C(F)(F)F)ccc4F)cc3)cc2n1C.Cl` [GW692089], the “%Inh” value was 0%.
With `Nc1ncc(-c2cccnc2)c2scc(-c3ccc4c(c3)CCN4C(=O)Cc3ccccc3)c12` [GSK683281] the “%Inh” value was 26%.
With `Cc1ccc(C(=O)Nc2ccc(Nc3ccnc4cc(-c5nccs5)ccc34)cc2O)cc1.Cl` [GW494702] the “%Inh” value was 0%.
In the case of `Cn1cc(-c2[nH]c3cc(NC(=O)[C@H](N)C4CCCCC4)cc4c3c2C=NNC4=O)cn1`, the “%Inh” value is reported as 35%.
`CCc1ccc(-c2ccc3c(c2)-c2c(cnn2C)S(=O)(=O)N3C)cc1` was tested, and the “%Inh” value was 0%.
In the case of `Nc1ncc(-c2ccc3nccc(-c4ccncc4)c3c2)cc1S(=O)(=O)N1CCOCC1` [GSK1627798], the “%Inh” value is reported as 22%.
For `O=C(Nc1n[nH]c2nc(-c3ccc(O)cc3)ccc12)C1CC1` [SB-710363], the “%Inh” value was 0%.
`O=C(O)C(F)(F)F.O=C(O)C(F)(F)F.O=c1[nH]ccc2nc(N[C@@H]3CCCNC3)nc(Nc3ccc(S(=O)(=O)N4CCOCC4)cc3)c12` [GSK2177277] was tested, and the “%Inh” value was 52%.
For `COc1cccc(NC(=O)NC2CCN(c3ccnc(Nc4cc(OC)c(OC)c(OC)c4)n3)C2)c1` (centres unmarked) [GSK1379763], the “%Inh” value was 0%.
In the case of `CCS(=O)(=O)c1ccc(OC)c(Nc2nccc(-c3c(-c4cccc(NC(=O)c5c(F)cccc5F)c4)nn4ncccc34)n2)c1` [GSK326180], the “%Inh” value is reported as 0%.
In the case of `COC(=O)Nc1nc2cc(Oc3ccc(NC(=O)Nc4cc(C(F)(F)F)ccc4F)cn3)ccc2[nH]1.Cl.Cl` [GW681170], the “%Inh” value is reported as 0%.
With `COc1cc(Nc2nccc(N3CCC(NC(=O)Nc4cccc(C(C)=O)c4)C3)n2)cc(OC)c1OC` (centres unmarked) [GSK1379753] the “%Inh” value was 12%.
With `COc1cc(Nc2nccc(-c3c(-c4cccc(NC(=O)c5c(F)cccc5F)c4)nn4ccccc34)n2)cc(OC)c1OC` [GSK323521] the “%Inh” value was 23%.
With `Cl.Cl.NCC(NC(=O)c1cc(-c2ccccc2)c(-c2ccnc3[nH]ccc23)s1)c1ccccc1` (centres unmarked) [GSK1321561] the “%Inh” value was 0%.
With `Cl.c1ccc(-c2ccc3c(Nc4ccc5[nH]ncc5c4)ccnc3c2)nc1` [GW440137] the “%Inh” value was 0%.
With `CCn1c(-c2nonc2N)nc2c(C#CC(C)(C)O)ncc(OCCCCN)c21.O=C(O)C(F)(F)F.O=C(O)C(F)(F)F` [GSK507274] the “%Inh” value was 7%.
In the case of `CN1CCN(CCCNc2nccc(-c3c(-c4ccc(F)cc4)nn4cc(C(F)(F)F)ccc34)n2)CC1` [GW621581], the “%Inh” value is reported as 80%.
`Cl.Cl.NCC(NCc1ccc(-c2ccnc3[nH]ccc23)s1)c1ccccc1` (centres unmarked) [GSK1321565] was tested, and the “%Inh” value was 26%.
With `COc1cc(Nc2ncc3c(C)nc(-c4cc5ccccc5[nH]4)n3n2)cc(OC)c1OC` [GW869516] the “%Inh” value was 3%.
In the case of `Nc1ncnc2c1nc(-c1ccccc1)n2-c1ccccc1` [SKF-97293], the “%Inh” value is reported as 0%.
For `O=C(Nc1cccc(-c2nn3ccccc3c2-c2ccnc(Nc3cccc(C(F)(F)F)c3)n2)c1)c1c(F)cccc1F` [GSK292658], the “%Inh” value was 0%.
In the case of `CCCCc1nn2ncccc2c1-c1ccnc(Nc2ccc(N3CCN(C)CC3)cc2)n1` [GW684941], the “%Inh” value is reported as 82%.
In the case of `Fc1ccc(-c2ncn(C3CCNCC3)c2-c2ccnc(Oc3ccc(-c4ccccc4)cc3)n2)cc1` [SB-245391], the “%Inh” value is reported as 9%.
For `FC(F)(F)c1ccc(/C=C/c2cncnc2Nc2ccc3[nH]c(Cc4ccccc4)nc3c2)cc1` [GW709199], the “%Inh” value was 0%.
In the case of `CC(=O)N1CCN(c2ccc(Nc3nccc(-c4sc(C(C)C)nc4-c4cccc(NS(=O)(=O)c5cccc(Cl)c5)c4)n3)cn2)CC1` [GSK1660437], the “%Inh” value is reported as 6%.
For `CC(=O)Nc1nc2cnc(Nc3cc(NC(=O)c4cccc(C5(C#N)CC5)c4Cl)ccc3C)nc2s1`, the “%Inh” value was 18%.
In the case of `NCCCC(NC(=O)c1cc(Br)c(-c2ccnc3[nH]ccc23)s1)c1ccccc1.O=C(O)C(F)(F)F.O=C(O)C(F)(F)F` (centres unmarked) [GSK1287544], the “%Inh” value is reported as 0%.
In the case of `CN(C)Cc1ccc(-c2ccc3c(Nc4ccc(Oc5ccccn5)cc4)ccnc3c2)o1` [GW567148], the “%Inh” value is reported as 0%.
`Cn1cc(-c2ccc3c(c2)CCN3C(=O)Cc2cccc(Cl)c2)c2c(N)ncnc21` [GSK2606590] was tested, and the “%Inh” value was 19%.
For `O=c1[nH]cc(-c2ccc(N3CCOCC3)cc2)c2sc(-c3cn[nH]c3)cc12` [GSK2276055], the “%Inh” value was 18%.
For `CN1CCN(Cc2cccc(-c3ccc4c(Nc5ccc(Oc6ccccc6)cc5)ccnc4c3)c2)CC1` [GW578342], the “%Inh” value was 0%.
For `COc1cccc(-c2ccc3c(NC(=O)C4CC4)n[nH]c3n2)c1` [SB-710903], the “%Inh” value was 21%.
